Reference: PubChem BioAssay AID2113 (National Center for Advancing Translational Sciences (NCATS), 2009)
Records with an inconclusive call do not appear. Entries that show only a call come without a potency. The source made the active and inactive calls. Calls come from the whole dose curve; as a rule, active = well fitted curve in either direction with a large enough effect; inconclusive = small, poorly fitted or top-dose-only effect; inactive = no such curve, though single readings can be large or run the other way.

Biological target: Lysosomal alpha-glucosidase (Homo sapiens) (UniProt P10253)
Experiment: Confirmation of Inhibitors and Activators of Human alpha-Glucosidase From Spleen Homogenate;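 for potency: fluorescence of 4-methylumbelliferone released from a fluorogenic glucopyranoside substrate at pH 5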
How it was run: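 Compounds titrated against spleen-homogenate alpha-glucosidase, pH 5.0, 1 mM 4-MU-glucoside substrate, 37 C for 40 min. Fluorescence after pH 10 stop, normalised to no-enzyme and enzyme controls; Hill-equation AC50.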
Potency is the fitted concentration of half-maximal effect.

Compound | Potency
CC1CC(C)CN(CC(=O)N2c3ccccc3CCc3ccccc32)C1 (centres undefined) | inactive
O=C(Nc1ccc(OCC(=O)N2CCN(S(=O)(=O)c3ccccc3)CC2)cc1)c1ccco1 | inactive
Nc1cc(=O)[nH]c(=S)n1-c1cccc(C(F)(F)F)c1 | inactive
COc1ccc(/C=C\c2nccc3c2[nH]c2ccccc23)cc1 | inactive
COC(=O)c1c(NC(=O)Cn2nc(C(F)F)cc2C(F)F)sc(C)c1C | inactive
COc1ccc2nc3c(cc2c1)Cn1c-3nc2ccccc2c1=O | inactive
CC(=O)c1ccc(N2CCN(C(=O)c3ccc4c(c3)CCC(=O)N4)CC2)cc1 | inactive
O=S(=O)(c1cccc(Cl)c1)N1CCOCC1 | inactive
O=S(=O)(c1ccc(Br)cc1)N1CCOCC1 | inactive
CN1CCN(S(=O)(=O)c2ccccc2)CC1 | inactive
Clc1ccc(Nc2ncnc3ccc(Br)cc23)cc1 | inactive
O=C(O)Cn1nnnc1SCC(=O)Nc1ccc(OC(F)(F)F)cc1 | inactive
Cc1ccc(S(=O)(=O)N2CCN(C(=O)CSc3nc4ccccc4c(=O)[nH]3)CC2)c(C)c1 | inactive
COc1cccc(CCn2c(N)cc(=O)[nH]c2=S)c1OC | inactive
OCC1NCC(O)C(O)C1O (centres undefined) | inactive
COc1ccccc1NC(=O)c1ccc(Br)o1 | inactive
CCCN1CNc2c(c(=O)[nH]c(=S)n2-c2ccccc2Cl)C1 | inactive
OC[C@H]1NC[C@H](O)[C@@H](O)[C@H]1O | inactive
CC1OC(OC2C(CO)OC(OC3C(CO)OC(O)C(O)C3O)C(O)C2O)C(O)C(O)C1NC1C=C(CO)C(O)C(O)C1O (centres undefined) | inactive
CCc1ccc(-c2nc(-c3cc4ccc(O)cc4oc3=O)sc2C)cc1 | inactive
Cc1cccc(-n2c(N)cc(=O)[nH]c2=S)c1 | inactive
COc1ccc(/C=C/c2nnc(NC(C)=O)s2)cc1 | inactive
CC(C)Cn1c(SCC(=O)N2CCCCC2)nc2ccccc2c1=O | inactive
NC(=NCc1ccccc1)NC(=O)c1nc(Cl)c(N)nc1N | inactive
COc1ccccc1N1CCN(C(c2cccs2)C(C)NC(=O)c2cccs2)CC1 (centres undefined) | inactive

Compound | Potency
c1ccc(-n2c(-c3cccs3)nc3nc4ccccc4nc32)cc1 | inactive
COc1ccc(S(=O)(=O)N2CCN(C(=O)COc3ccc4c(C)cc(=O)oc4c3)CC2)cc1 | inactive
COc1ccc(CCn2c(N)cc(=O)[nH]c2=O)cc1OC | inactive
Cn1c(=O)c2c(nc(NCc3ccc4c(c3)OCO4)n2Cc2ccc(F)cc2)n(C)c1=O | inactive
COc1cccc2cc(-c3nc(-c4ccc(C)cc4)c(C)s3)c(=O)oc12 | inactive
CC(=O)N1CCN(c2ccc(NS(=O)(=O)c3ccc4c(c3)CC(=O)N4)cc2)CC1 | inactive
COc1ccc(CCn2c3c(c(=O)[nH]c2=S)CN(Cc2ccccc2)CN3)cc1OC | 11.2 µM (active)
O=C(Nc1nnc(-c2cccc(F)c2)s1)Nc1ccccc1F | inactive
Cc1[nH]n(C(N)=S)c(=O)c1N=Nc1ccc2ccccc2c1 | inactive
CC(=O)c1ccc(N2CCN(S(=O)(=O)c3ccc4c(c3)C(Cl)(Cl)C(=O)N4)CC2)cc1 | 32.6 µM [inhibitor] (active)
COC(=O)CSc1cc([N+](=O)[O-])ccc1NC(=O)OC | inactive
O=C(O)c1c(-c2ccccc2)c2oc3ccccc3c2[nH]c1=O | inactive
COc1ccc(/C=C/c2nnc(NC(=O)CSc3ccc(C)cc3)s2)cc1 | inactive
COc1ccc(S(=O)(=O)N2CCOCC2)cc1 | inactive
COCCn1c(=NC(=O)c2ccc3c(c2)OCO3)c(C#N)cc2c(=O)n3cccc(C)c3nc21 | inactive
COc1ccc(CCn2c(=S)[nH]c(=O)c3[nH]cnc32)cc1OC | inactive
CCN(CC)S(=O)(=O)c1ccc2c(c1)C(=NNc1ccccc1)c1cc(S(=O)(=O)N(CC)CC)ccc1-2 | inactive
CCCC1(C)Nc2ccccc2-c2nc3ccccc3n21 (centres undefined) | inactive
CCc1sc(-c2cc3ccc(O)cc3oc2=O)nc1-c1cc(C)ccc1C | inactive
COc1cc2cc(CN(Cc3nnnn3Cc3ccccc3)CC3CCCO3)c(=O)[nH]c2cc1OC (centres undefined) | inactive
C[C@@H](NC(=O)c1nc[nH]c1C(=O)N[C@@H](Cc1ccccc1)C(=O)OC(C)(C)C)c1ccccc1 | inactive
N#Cc1cccc(S(=O)(=O)N2CCOCC2)c1 | inactive
COc1ccc(-c2nnc(NC(=O)CSc3ccc(Cl)cc3)s2)cc1 | inactive
CC(=O)Nc1ccc(S(=O)(=O)N2CCN(c3ccc(C(C)=O)cc3)CC2)cc1 | inactive
